# From the supplement of paper PMC8387472
# Legend:
# Conditions in all cases: mESC; 2uM; 72 h treatment, harvest day 5
# [1] = compound: O=c1cc(N2CCOCC2)oc2c(-c3ccc4c(c3)OCCO4)csc12; assay: fraction of edited reads among all mapped reads; higher = more Cas9 editing
# Mercaptopurine (6-MP) = compound: S=c1[nH]cnc2nc[nH]c12 [Mercaptopurine (6-MP)]; assay: as above
# [2] = compound: S=c1nc[nH]c2nc[nH]c12 [6-Mercaptopurine (6-MP) Monohydrate]; assay: as above
# [3] = compound: CC(=O)O/N=C1\C(=O)N(Cc2cc(Cl)ccc2Cl)c2ccc(Cl)cc21; assay: fraction of microhomology deletions among edited reads; higher = more MH deletions
# [4] = compound: CC(C)(C#N)c1ccc(N2C(=O)OCc3cnc4ccc(-c5cnc6ccccc6c5)cc4c32)cc1; assay: as above
# [5] = compound: CCCCOc1c(C(=O)c2c(F)cc(C)cc2F)c[nH]c2nncc1-2; assay: as above
# [6] = compound: CCN1CCN(CC(=O)Nc2ccc(-c3cccc4c(=O)cc(N5CCOCC5)oc34)c3sc4ccccc4c23)CC1; assay: as above
# [7] = compound: CCc1c2c(nc3ccc(OC(=O)N4CCC(N5CCCCC5)CC4)cc13)-c1cc3c(c(=O)n1C2)COC(=O)[C@]3(O)CC [Irinotecan HCl Trihydrate]; assay: as above
# [8] = compound: CCn1c(=O)c(-c2ccc(Cl)cc2Cl)cc2cnc(Nc3ccc(N4CCNCC4)c(F)c3)nc21; assay: as above
# [9] = compound: CNc1ccc([N+](=O)[O-])c(Nc2ccc3[nH]ncc3c2)n1; assay: as above
Target,fraction of edited reads among all mapped reads [1],fraction of edited reads among all mapped reads (Mercaptopurine (6-MP)),fraction of edited reads among all mapped reads [2],fraction of microhomology deletions among edited reads [3],fraction of microhomology deletions among edited reads [4],fraction of microhomology deletions among edited reads [5],fraction of microhomology deletions among edited reads [6],fraction of microhomology deletions among edited reads [7],fraction of microhomology deletions among edited reads [8],fraction of microhomology deletions among edited reads [9]
"39.0 (DMSO control at this site: 1-bp insertion 0.328, MH deletion 0.371, edited 0.204) CTGCACAGTCACTTAGGATAGGAGAAGATGATGTATAGGGTTTAGTGGGAGATGTTGCAAG",0.121,0.243,0.167,0.412,0.405,0.358,0.539,0.384,0.367,0.332
"25.0 (DMSO control at this site: 1-bp insertion 0.017, MH deletion 0.774, edited 0.143) GGGCCTGAATGGTGTGGACATCTACTCGCTGGTGAGCTGGTGACTGAAAACATTCAGTGGC",0.105,0.193,0.126,0.806,0.772,0.766,0.787,0.759,0.783,0.778
"1.0 (DMSO control at this site: 1-bp insertion 0.521, MH deletion 0.323, edited 0.141) GTGTCACAGTGCACGAGTGACGGGATAATGTGCTGACAGGTAATTGATAGGCTTCCAACTT",0.0814,0.187,,0.293,0.269,0.238,0.461,0.246,0.293,0.218
15.0 GCGCCTCCAATGACCCAGTGGGATCCTACTCCATAATGGGATCCTGGGGATTCCTCGCTCC,,,0.132,0.354,0.378,,,,,
"31.0 (DMSO control at this site: 1-bp insertion 0.315, MH deletion 0.329, edited 0.026) ACCTCCACAGGCTGGGTGGCCCGGAGGCTGGGCGGCCCGGAGGCTGGGCTGGGCGAGTATC",0.0134,0.0491,0.0301,0.32,0.349,0.458,0.276,0.519,0.5,0.405
"44.0 (DMSO control at this site: 1-bp insertion 0.181, MH deletion 0.512, edited 0.123) ACACATACCTTCTTCGAGGCAGCCAGCATGATGAGACAGGTCTCCCACAAACACATCGTGT",0.091,0.173,0.13,0.553,0.526,0.528,0.637,0.469,0.547,0.506
"29.0 (DMSO control at this site: 1-bp insertion 0.084, MH deletion 0.745, edited 0.133) TTGATGAACTTCCTCTTCTTCTCATGTCTCCGGTCTCCGGTAGGCCACGTGCATGGCCACT",0.0905,0.171,0.127,0.727,0.728,0.734,0.773,0.719,0.757,0.738
"0.0 (DMSO control at this site: 1-bp insertion 0.463, MH deletion 0.339, edited 0.14) AGGATTACCGAGACCTACGCGAACCGAAATCGCTGTCCGGTGCGCAAGCAGGGCTGGCGTC",0.0913,0.181,0.128,0.346,0.314,0.312,0.552,0.345,0.394,0.304
"47.0 (DMSO control at this site: 1-bp insertion 0.095, MH deletion 0.585, edited 0.118) GAGTGGTCCCGAGCCAGGAACTGTGTGTGTTGCAGGGGGGCAGTAACTCCCCAACTCCCTC",0.0673,0.143,0.101,0.564,0.539,0.518,0.62,0.473,0.597,0.542
